Measured values taken from PubChem BioAssay AID489012 (National Center for Advancing Translational Sciences (NCATS), 2010).
Results filed as inconclusive are left out. Activity calls are given as the source filed them. Calls follow the shape of the dose curve; as a rule, active = well fitted activation curve with a large enough effect; inconclusive = small, poorly fitted or top-dose-only effect; inactive = no such curve, though single readings can be large or run the other way.

What follows are compounds tested against Relaxin receptor 1 (Homo sapiens) (UniProt Q9HBX9) (assay: qHTS Assay for Agonists of the Relaxin Receptor RXFP1: RXFP1 Hit Validation). Details: HEK293T-RXFP1 cAMP TR-FRET, 30 min; series mostly up to 115 µM; activation: at the top concentration.
Source text: NIH Chemical Genomics Center [NCGC] NIH Molecular Libraries Probe Production Centers Network [MLPCN] MLPCN Grant: R03 MH085705-01A1 Assay Submitter (PI): Alexander Agoulnik NCGC Assay Overview: The relaxin hormone is involved in the variety of biological functions in normal tissues and diseases. The role of relaxin is well-established in female reproduction and parturition, mammary gland and endometrial development, maintenance of myometrial quiescence during pregnancy. Relaxin signaling through its G protein-coupled receptor (GPCR) RXFP1 results in ECM remodeling through regulation of collagen deposition, cell invasiveness, proliferation and overall tissue homeostasis. […] Recombinant human relaxin (rhRlx) is currently being tested in clinical trials as a protective agent in congestive heart failure, in treating severe preeclampsia, and as an anti-fibrotic agent in systemic sclerosis. Upon relaxin binding RXFP1 activation leads to the activation of adenylate cyclase (AC) via Gs. cAMP will activate PKA, which phosphorylates many signaling proteins. Thus, detection of cAMP increase is an easy and reliable indication of relaxin receptor activation. To screen for agonists of the relaxin receptor, a HEK293T cell line stably transfected with RXFP1 was used. RXFP1 activation was assayed by changes in cAMP levels as detected with a time-resolved fluorescence energy transfer (TR-FRET) cAMP detection kit.
NCGC Assay Protocol Summary: This is a cell-based assay for cAMP second messenger response to screen for agonists of the RXFP1 receptor. The assay was conducted in the presence of a PDE4 inhibitor (Ro 20174). The cells were lysed and the cAMP levels were measured with a TR-FRET cAMP kit. Presence of cAMP in the cell lysate disrupts binding between the cryptate-labeled anti-cAMP and d2-labeled cAMP pair, leading to a decrease in the TR-FRET signal. Data were normalized to the controls for basal activity (buffer only) and 100% activity (29 nM porcine relaxin). The EC50 values were determined from concentration-response data modeled with the standard Hill equation 1536-well assay protocol for the HEK293 RXFP1 cAMP assay: (1) Add 3 ul HEK293 RXFP1 cell culture. 2000 cells/well in DMEM/F12, 10% FBS, 1x Pen/Strep (dispensed offline with MultiDrop Combi). (2) Incubate 16-24 hr at 37C, 5% CO2. (3) Add 1 ul 400uM Ro20174 in DPBS, 0.05% BSA, 0.005% Tween 20. (3) Add 23 nl compounds in DMSO solution. Final concentration was 0.5 - 58 uM. (4) Incubate 30 min at 37C, 5% CO2. (5) Add 1 ul cAMP-d2 in lysis buffer (HTRF cAMP HiRange kit, CisBio). (6) Add 1 ul anti-cAMP antibody-cryptate in lysis buffer (HTRF cAMP HiRange kit, CisBio). (7) Incubate 30 min at room temperature. […] Keywords: relaxin, RXFP1, RXFP2, G-protein coupled receptor, cAMP, agonist, high throughput screening, MLSMR, MLSCN, NIH Roadmap, qHTS and NCGC
Also: nearly all actives have a fitted effect of over 65% in size.
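For activation in this document: cAMP rise lowers the TR-FRET signal in lysed cells with PDE4 inhibitor present; 0% = buffer-only basal and 100% = 29 nM porcine relaxin.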
Potency is read from the fitted curve at half-maximal effect.

Relaxin receptor 1 (Homo sapiens), sequence (Q9HBX9 whole entry, looked up): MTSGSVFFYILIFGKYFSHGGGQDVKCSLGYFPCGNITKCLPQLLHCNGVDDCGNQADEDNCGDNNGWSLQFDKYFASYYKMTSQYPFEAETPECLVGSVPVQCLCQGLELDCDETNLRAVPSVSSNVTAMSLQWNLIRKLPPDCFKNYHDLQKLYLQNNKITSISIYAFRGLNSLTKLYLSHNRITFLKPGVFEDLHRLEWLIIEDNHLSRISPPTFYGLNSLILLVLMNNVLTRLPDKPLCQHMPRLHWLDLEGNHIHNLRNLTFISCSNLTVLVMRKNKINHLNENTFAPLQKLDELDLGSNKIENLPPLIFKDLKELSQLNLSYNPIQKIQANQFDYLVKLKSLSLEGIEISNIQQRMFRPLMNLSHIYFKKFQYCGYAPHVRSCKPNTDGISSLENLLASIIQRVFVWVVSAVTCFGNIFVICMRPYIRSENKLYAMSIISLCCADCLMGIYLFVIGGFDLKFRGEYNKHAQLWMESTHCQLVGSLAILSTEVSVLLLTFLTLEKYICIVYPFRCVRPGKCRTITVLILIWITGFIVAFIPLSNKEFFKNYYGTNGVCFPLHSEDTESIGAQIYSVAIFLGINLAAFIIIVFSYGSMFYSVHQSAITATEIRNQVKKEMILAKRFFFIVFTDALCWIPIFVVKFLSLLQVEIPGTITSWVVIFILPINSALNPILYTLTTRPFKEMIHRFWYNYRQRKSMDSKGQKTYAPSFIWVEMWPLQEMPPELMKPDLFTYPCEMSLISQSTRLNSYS

| SMILES | activation | Potency |
| --- | --- | --- |
| COc1ccc(Nc2ncc(C#N)c(N)n2)c(OC)c1 | -3.23% (inactive) |  |
| O=C(CCc1nnc2ccc(NCCCN3CCCC3=O)nn12)NCc1ccccc1Cl | 2.42% (inactive) |  |
| COc1ccc(CCn2c(=N)c(C(=O)NCC3CCCO3)cc3c(=O)n4cccc(C)c4nc32)cc1 (stereo not given) | 20.5% (inactive) |  |
| Cc1ccc(C(=O)Nc2cccc(C(F)(F)F)c2)cc1NC(=O)c1cnnc2ccccc12 | 7.81% (inactive) |  |
| CCC(=O)Nc1ccc(-n2nnnc2SCC(=O)NNC(=O)c2ccco2)cc1 | -4.13% (inactive) |  |
| O=C(O)c1cccc(CSc2nnc(Cc3ccccc3)o2)c1 | 3.18% [at 45 µM] (inactive) |  |
| Cc1ccc2cc(CN(C(=O)c3cccs3)c3ccccc3)c(=O)[nH]c2c1 | 2.01% (inactive) |  |
| Cc1ccc(CN(C)C(=O)c2ccccc2NC(=O)c2ccccc2)o1 | -3.25% [at 125 µM] (inactive) |  |
| CC(=O)c1sc(NC(=O)C(C)C)nc1C |  | 15.4 µM (active) |
| COC(=O)c1c(N2C(=O)CC(Sc3ncccc3C(=O)O)C2=O)sc(C)c1C (stereo not given) | -8.76% (inactive) |  |
| Cc1ccc(CNC(=O)CCc2nnc3ccc(N4CCC5(CC4)OCCO5)nn23)cc1 | 25.6% (inactive) |  |
| COC(=O)[C@@H]1C[C@@]2(O)[C@H](O)[C@H](O)[C@H](O)C[C@H]2N1Cc1cc(F)ccc1F | 3.14% (inactive) |  |
| Cc1cc2c(SCC(=O)NCC3CCCO3)ncnc2s1 (stereo not given) | 25.2% (inactive) |  |
| Cc1cccn2c(=O)c(/C=C3\SC(=S)NC3=O)c(NCCCN3CCOCC3)nc12 |  | 7.74 µM (active) |
| Nc1ncnc2c1ncn2[C@@H]1O[C@H](COS(=O)(=O)O)[C@@H](O)[C@H]1O |  | 6.9 µM (active) |
| Cc1ccccc1OCC(=O)Nc1sc(C(=O)Nc2cccc(C)c2C)c(C)c1C#N |  | 6.15 µM (active) |
| CC1(C)Cc2c(sc3ncnc(NN)c23)CO1 | 25.2% [at 45 µM] (inactive) |  |
| Cc1noc(NS(=O)(=O)c2ccc(N3Cc4ccccc4C3=O)cc2)c1C |  | 11.9 µM (active) |
| COc1cc(Cl)c(C)cc1NC(=O)c1ccc2c(c1)OCO2 | -3.24% [at 45 µM] (inactive) |  |
| Cc1cc(C)n(C(=O)CCCn2cc([N+](=O)[O-])cn2)n1 | 28% (inactive) |  |

| SMILES | activation | Potency |
| --- | --- | --- |
| Cn1c(N)c(C(=O)CSc2nn(-c3ccc(F)cc3)c(=S)s2)c(=O)n(C)c1=O |  | 21.8 µM (active) |
| Nc1ncnc2c1ncn2C1OC(CO)C(O)C1O (stereo not given) |  | 1.74 µM (active) |
| Cc1c(C(=O)NNc2cc(=O)n(C)c(=O)n2C)cccc1[N+](=O)[O-] | 25.3% [at 45 µM] (inactive) |  |
| Nc1cc2ccncc2c2ccccc12 | 5.74% (inactive) |  |
| CCOC(=O)c1sc(NC(=O)CCc2ccc(OC)cc2)nc1C |  | 15.4 µM (active) |
| CCCC(=O)Nc1ncnc2c1ncn2[C@@H]1O[C@@H]2COP(=O)(O)O[C@H]2[C@H]1OC(=O)CCC |  | 0.774 µM (active) |
| COc1ccc(/C=C2/SC(=O)N(CC(=O)Nc3cc(C)on3)C2=O)cc1OC | -68% (inactive) |  |
| Cc1cccc2cc(C#N)c(SCC(=O)NCc3cccs3)nc12 |  | 17.3 µM (active) |
| O=C(Nc1ccccc1C(=O)NCCc1ccc(O)cc1)c1ccco1 | -4.47% [at 125 µM] (inactive) |  |
| Nc1c(Cl)cc(-c2[nH]c3cc(C(=O)NCCO)ccc3c(=O)c2O)cc1Cl |  | 34.6 µM (active) |
| O=C(O)c1cc(-c2ccco2)nc2ccc(Br)cc12 |  | 19.4 µM (active) |
| O=C(Cn1cnc2c(nnn2-c2ccc(F)cc2)c1=O)NCC1CCCO1 (stereo not given) |  | 8.7 µM (active) |
| O=S(=O)(c1cccc(-c2cn3cccnc3n2)c1)N1CCOCC1 |  | 27.5 µM (active) |
| Cc1cc(C)nc(NS(=O)(=O)c2ccc(NC(=O)c3nn(-c4ccccc4)ccc3=O)cc2)n1 |  | 24.5 µM (active) |
| CCOC(=O)CNC(=O)CSc1ccc2nnc(-c3cccnc3)n2n1 | -30% (inactive) |  |
| Cc1cc(NC(=O)c2ccccc2F)nc2c1c(=O)oc1ccccc12 |  | 17.3 µM (active) |
| O=C1CN(c2nc3ccccc3n3cnnc23)CC(=O)N1CCc1ccccc1 | 13.4% [at 45 µM] (inactive) |  |
| CN(C)c1ccc(NC(=O)C2C3C=CC(C3)C2C(=O)O)cc1 (stereo not given) | -7.21% (inactive) |  |
| C=CCNc1ncnc2c1ncn2C1OC(CO)C(O)C1O (stereo not given) | -29.1% (inactive) |  |
| Cc1ccccc1NC(=O)c1ccccc1NC(=O)c1ccco1 | -6.33% [at 125 µM] (inactive) |  |
